The full ranking holds about 33,000 sequences; the median of “E-score (-0.5 to 0.5)” is about -0.016, and the highest 2% start at about 0.3. The entries come from a sample that favours the highest values as a whole.
These sequences were tested against T1, Yer184c (UniProt P39961) (assay: PBM E-score (8-mer binding enrichment) (E-score (-0.5 to 0.5)); higher = stronger / more preferred TF binding). Conditions: protein concentration: 100 nM; construct: GST-full length.
T1 sequence: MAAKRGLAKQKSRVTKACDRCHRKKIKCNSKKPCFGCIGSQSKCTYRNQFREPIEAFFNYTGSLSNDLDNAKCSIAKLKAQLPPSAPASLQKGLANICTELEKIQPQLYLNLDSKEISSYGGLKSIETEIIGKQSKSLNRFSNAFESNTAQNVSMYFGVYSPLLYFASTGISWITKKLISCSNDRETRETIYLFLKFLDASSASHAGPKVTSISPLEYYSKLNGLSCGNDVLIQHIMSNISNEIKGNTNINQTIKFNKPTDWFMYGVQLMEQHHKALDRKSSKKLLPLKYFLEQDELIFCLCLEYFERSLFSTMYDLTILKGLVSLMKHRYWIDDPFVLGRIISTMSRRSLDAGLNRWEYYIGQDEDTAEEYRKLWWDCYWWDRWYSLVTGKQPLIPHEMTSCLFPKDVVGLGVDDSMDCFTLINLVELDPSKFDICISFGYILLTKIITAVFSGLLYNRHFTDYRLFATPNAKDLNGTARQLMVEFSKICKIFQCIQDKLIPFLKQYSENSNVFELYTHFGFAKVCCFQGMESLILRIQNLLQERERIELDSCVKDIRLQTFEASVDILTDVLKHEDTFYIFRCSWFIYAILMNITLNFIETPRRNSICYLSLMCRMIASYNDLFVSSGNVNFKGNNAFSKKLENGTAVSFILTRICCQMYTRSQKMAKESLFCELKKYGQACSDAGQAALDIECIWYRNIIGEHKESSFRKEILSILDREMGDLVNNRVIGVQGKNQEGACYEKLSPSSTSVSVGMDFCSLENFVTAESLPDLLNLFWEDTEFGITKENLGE
Protocol: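 Universal 'all 10-mer' protein binding microarrays (Agilent AMADID 015681) probed with GST-tagged S. cerevisiae TFs (full-length or DBD) made by in vitro transcription/translation (PURExpress), about 100-200 nM. Bound TF was detected with fluorescent anti-GST. Each ungapped 8-mer (which stands for itself and its reverse complement) is scored by the PBM enrichment score (E-score), a modified Wilcoxon-Mann-Whitney statistic from -0.5 to +0.5, computed with the Universal PBM Analysis Suite. Scale: above 0.35 generally sequence-specific binding.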

Row | Sequence | PBM E-score
1 | AGAAAGCG | -0.0479
2 | AAACGGAG | 0.152
3 | CGGATCAA | 0.318
4 | ATACCGAT | 0.11
5 | CCGGACCC | 0.235
6 | CGAGCTCA | 0.144
7 | GCCGGTAC | 0.229
8 | ATCGGAAA | 0.344
9 | ACGAATAA | 0.0316
10 | CATTCGGA | 0.338
11 | CAGGATCG | -0.0543
12 | AAGCCAAA | 0.0744
13 | TGGATAAA | 0.18
14 | GTTGGTTA | -0.0114
15 | CGATACCA | -0.0309
16 | ACGGCCGC | 0.244
17 | TGGGCTAA | -0.147
18 | TCGGAAAA | 0.382
19 | CACGGAGC | 0.14
20 | CCCCGGAG | 0.135
21 | AATGGTTA | -0.0173
22 | CAGCCGGA | 0.392
23 | GAGCCGCA | 0.0573
24 | CGCGTTGA | -0.00366
25 | ATCGCAGA | -0.132

Row | Sequence | PBM E-score
26 | GGCGCCAA | -0.0615
27 | GTCTCAAC | -0.0423
28 | CATCCGCA | 0.108
29 | CATGCCGC | 0.181
30 | AGGGAAGA | -0.12
31 | ATCCGGAC | 0.322
32 | CATGGTAC | -0.223
33 | CCGCCGCA | 0.0998
34 | CGAGGTTC | 0.116
35 | CCTCCGGC | 0.3
36 | CCGGAAGA | 0.344
37 | TAAGCTAA | 0.138
38 | CTTCCGGA | 0.402
39 | CATCTCCC | -0.0754
40 | TATTAATA | -0.00461
41 | GACCGGCA | 0.173
42 | TATTCGGA | 0.356
43 | CGGAATGC | 0.249
44 | AACGGAGA | 0.107
45 | ATTTCGGA | 0.348
46 | CCGGATCC | 0.372
47 | CATTAGGG | -0.12
48 | CGGCATTA | 0.416
49 | CCCGGTAA | 0.221
50 | ATATCGGA | 0.277

Row | Sequence | PBM E-score
51 | CGAACTTC | 0.13
52 | TCATCGCA | -0.0385
53 | CATGCAAC | -0.00764
54 | ACGGCAGC | 0.161
55 | ATCCGCGC | 0.141
56 | GGTAAGCA | -0.146
57 | GCTAACCA | -0.0625
58 | ACCCAACC | -0.191
59 | AGCTCATG | -0.175
60 | AAATATCG | 0.194
61 | ACCGGCGC | 0.226
62 | GCCAACCC | -0.059
63 | CCGGCCGA | 0.431
64 | ATCATTAA | 0.307
65 | TGTATAAA | 0.0524
66 | CATGAGAC | -0.0666
67 | CATTTCCG | 0.3
68 | ACTAACTC | -0.00452
69 | AACCGGGA | 0.188
70 | TATATCGA | 0.161
71 | GTAACTCA | -0.0122
72 | ACCCGAGT | 0.0508
73 | ACCCAATA | -0.0358
74 | ATTTATCA | 0.258
75 | CCGAGCCA | 0.219

Row | Sequence | PBM E-score
76 | AAGAGGAG | -0.115
77 | GCCTTAAC | -0.171
78 | ATGAACAA | 0.154
79 | CCCCGAGA | -0.123
80 | AAGATCCG | 0.091
81 | TTACGCAA | 0.0884
82 | CCCCGAAC | -0.00623
83 | ACTTCCAG | -0.112
84 | GCGCGGCC | 0.177
85 | GGAGGTAA | -0.0289
86 | AGCCGCGG | 0.419
87 | AAAGCGTT | -0.0919
88 | CATCTGCA | -0.0527
89 | GTCGGAAC | 0.217
90 | GTATATAC | -0.0816
91 | CCGGAACA | 0.435
92 | CCGCGGAG | 0.333
93 | CGCTGCAA | 0.0112
94 | AACGGACC | 0.185
95 | CCGAATCA | 0.233
96 | AACGCCGG | 0.317
97 | ACGCGGCA | 0.096
98 | CGCCGAAG | 0.328
99 | CCCCGAGC | -0.0347
100 | AAGCGAGT | 0.225

Row | Sequence | PBM E-score
101 | GGCCGGCA | 0.415
102 | TCCCCGGA | 0.224
103 | TACTAGTA | 0.338
104 | CACTAGTC | -0.184
105 | CCTTGGAA | 0.00859
106 | ATTCCCAC | -0.171
107 | GGACGCCC | -0.106
108 | TTCGGCAA | 0.336
109 | AATGCTCG | -0.0329
110 | TCGAAGAA | -0.0488
111 | CAAATACG | -0.00546
112 | CGTGCTGC | -0.0543
113 | GGGCATGA | -0.275
114 | AGAGACAT | -0.0279
115 | AGCCCGTA | -0.276
116 | CGTATTGC | 0.0559
117 | CTATTAAA | 0.21
118 | AATGGCCA | -0.256
119 | ACCCGCGG | 0.351
120 | GACCCGGA | 0.212
121 | CTCCGAAA | 0.266
122 | AAGATTAT | 0.106
123 | AACCGACT | 0.0723
124 | AACATCCG | 0.381
125 | AGGTTAAC | -0.037

Row | Sequence | PBM E-score
126 | CGGCGGAA | 0.298
127 | CTATATAA | 0.0877
128 | AACCGGAG | 0.358
129 | GGGAACAA | 0.158
130 | AGCCGAGG | 0.336
131 | ATATAACC | -0.0755
132 | GTTCGGTA | 0.29
133 | AGTATCCA | -0.00531
134 | CGGATCCC | 0.171
135 | GACGCTTA | -0.148
136 | ATGTAGAA | -0.0706
137 | CGCCCAAA | 0.0692
138 | AACCGCGT | 0.168
139 | AAGCCGAC | 0.13
140 | CGGCCGGC | 0.42
141 | AAGGTGAA | -0.0939
142 | ATTTCTCC | 0.122
143 | CCGGTCCC | 0.0884
144 | CGGACCAG | 0.185
145 | CCATTTCC | 0.13
146 | CTACTGGA | -0.271
147 | ACTATCGA | -0.203
148 | AGAGCCAT | -0.101
149 | GGCCGAGA | 0.348
150 | ACGGAAAC | 0.306

Row | Sequence | PBM E-score
151 | TACGCTAA | 0.0349
152 | GCCGTAGC | 0.045
153 | ATTCTGCC | 0.201
154 | CAACAGCG | -0.182
155 | GGTGCCGA | 0.266
156 | CACTTCTG | -0.207
157 | AACAATAA | 0.255
158 | CGCTAATC | -0.0149
159 | CTCCGGAA | 0.402
160 | ACCAAAGC | 0.0124
161 | ACGCTTTA | -0.0723
162 | TAAAAGTA | 0.161
163 | CGGCATGA | 0.313
164 | TAGCTCCA | -0.0638
165 | AGAGACAC | -0.119
166 | ATAACAAG | 0.209
167 | CAGTTCCG | 0.199
168 | CCGAACAG | 0.216
169 | ACGGCTAA | 0.233
170 | GCCCGGAC | 0.192
171 | TATCGGCA | 0.213
172 | GCGGATCC | 0.161

— the supplement of paper PMC3334620
